We go through 89 compounds from PubChem BioAssay AID1851 (National Center for Advancing Translational Sciences (NCATS), 2009).

SMILES strings stand for the structures. “And” between values parts separate entries of the source, which are not always exact repeats. Equal values may be shown once. The campaign covered roughly 16,000 compounds. About 2,600 (16%) were called active. Not shown: some 20% with an inconclusive outcome. Only a sample is shown. Unmarked numbers belong to inactive results. Calls follow the shape of the dose curve; as a rule, active = well fitted curve in the direction sought with a large enough effect; inconclusive = small, poorly fitted or top-dose-only effect, or effect the other way; inactive = no such curve, though single readings can be large or run the other way.
% is scaled to controls: 0 for no effect and ±100 for the full control effect.

For this test, the target named is Cytochrome P450 2D6 (Homo sapiens) (UniProt P10635). Description: Cytochrome panel assay with activity outcomes. To be noted: recombinant CYP, pro-luciferin dealkylation, luminescence, p450-cyp2d6; series mostly up to 57.1 µM.
Sequence of Cytochrome P450 2D6 (Homo sapiens) (P10635 whole entry, looked up): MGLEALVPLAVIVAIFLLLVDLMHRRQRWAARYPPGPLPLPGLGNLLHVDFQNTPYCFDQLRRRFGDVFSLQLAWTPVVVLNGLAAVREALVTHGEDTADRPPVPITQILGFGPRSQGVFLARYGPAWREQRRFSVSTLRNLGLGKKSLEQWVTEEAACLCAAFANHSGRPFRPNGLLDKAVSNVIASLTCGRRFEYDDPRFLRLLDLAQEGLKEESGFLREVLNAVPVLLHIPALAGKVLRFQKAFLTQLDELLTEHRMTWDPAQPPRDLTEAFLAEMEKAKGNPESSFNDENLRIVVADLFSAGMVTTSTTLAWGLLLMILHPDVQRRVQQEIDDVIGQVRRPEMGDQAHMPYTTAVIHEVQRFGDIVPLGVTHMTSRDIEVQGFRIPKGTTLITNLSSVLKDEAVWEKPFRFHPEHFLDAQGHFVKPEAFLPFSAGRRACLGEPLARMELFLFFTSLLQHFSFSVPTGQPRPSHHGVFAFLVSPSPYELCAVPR
In the case of `COc1ccc(NCc2nnc(SCc3ccccc3)n2-c2ccc(OC)cc2)cc1`, the AC50 (usually the concentration at which the activity in the assay is half-maximal) was “inactive”.

Take `Clc1ccccc1-c1ccc2ncnc(NCCN3CCOCC3)c2c1`: the AC50 was 10 µM (active).

Regarding `CCNc1nc(Oc2c(Cl)cccc2Cl)cc(C(F)(F)F)n1`, the AC50 entry was “inactive”.

Turning to `CC1CCCCN1c1nc(-c2ccncc2)nc2ccccc12` (centres undefined), the AC50 is 7.94 µM (active).

Consider `Cn1c(-c2ccc(F)cc2)cnc1NCc1cccc(F)c1`, for which the AC50 is 0.0562 µM (active).

As to `Cc1nn(-c2ccccc2)c(N2CCCCC2)c1/C=N/O`, the AC50 result was “inactive”.

Regarding `CCOC(=O)c1sc2nc3c(cc2c1N)COC(C)(CC)C3` (centres undefined), the AC50 result is “inactive”.

In the case of `COC(=O)c1c(-c2cc(OC)c(OC)c(OC)c2)c2ccc(OCc3ccccn3)cc2c(=O)n1-c1ccc(N)cc1`, the AC50 result was “inactive”.

Turning to `CCOC(=O)C1CCN(C(=O)c2ccccc2NC(C)=O)CC1`, the AC50 result was “inactive”.

Turning to `O=c1oc2cc(Oc3ccc(C(F)(F)F)cc3[N+](=O)[O-])ccc2c2c1CCCC2`, the AC50 entry is “inactive”.

Consider `C[C@@H](C[N+](C)(C)C)OC(N)=O`, for which the AC50 result is “inactive”.

On to `O=C(CCc1ccccc1)Nc1nncs1`, for which the AC50 was 14.1 µM (active).

For `Cc1cc(=O)[nH]c2c1c(C)nn2C1CCOC(C)(C)C1` (centres undefined), the AC50 result is “inactive”.

`Cc1ccc(CSc2nnc3c(n2)OC2(Nc4ccccc4-3)C(=O)Nc3ccc(F)cc32)cc1` (centres undefined): the AC50 is 25.1 µM (active).

Turning to `C=CCc1cc(C=O)cc(OC)c1OCc1ccc(Cl)cc1`, the AC50 entry was “inactive”.

`Cc1nc(NS(=O)(=O)c2ccc(Br)cc2)c2c3c(sc2n1)CCC3`: the AC50 entry is “inactive”.

For `C=CC1=C(C(=O)O)N2C(=O)[C@@H](NC(=O)/C(=N\OCC(=O)O)c3csc(N)n3)[C@@H]2SC1`, the AC50 result is “inactive”.

In the case of `Nc1cc(N)nc(SCC(=O)c2ccccc2)n1`, the AC50 result was “inactive”.

Turning to `O=C(NC1CCCC1)C(c1ccsc1)N(Cc1ccccc1)C(=O)Cc1cccs1` (centres undefined), the AC50 was 12.6 µM (active).

As to `Cn1cc(/C=N/n2cnc3scc(-c4ccccc4)c3c2=O)c2ccccc21`, the AC50 entry was “inactive”.

Consider `Cc1cccc(C)c1NC(=O)C[N+](C)(C)C`, for which the AC50 result is “inactive”.

With `CCOc1ccc(NC(=O)Cn2nnc(C(=O)NCc3ccccc3OC)c2N)cc1`, the AC50 result is “inactive”.

Turning to `O=C(O)CCCCCn1c(SCC(=O)N2CCCC2)nc2ccsc2c1=O`, the AC50 entry is “inactive”.

Take `C[C@@H](C(=O)O)/C(=C/c1ccc2c(c1)OCO2)C(=O)O`: the activity, negative = inhibition is 14.3% [at 11.4 µM].

Take `O=C(O)CP(=O)(O)O`: the AC50 entry is “inactive”.

Turning to `C[C@@H]1CCc2cc(F)cc3c(=O)c(C(=O)O)cn1c23`, the AC50 result was “inactive”.

In the case of `O=C(/C=C\c1ccc2c(c1)OCO2)c1ccc(F)cc1`, the AC50 is 2 µM (active).

On to `CC(C)(C)C(=O)NC(c1ccc(Cl)cc1)[C@]1(C)C[C@H]1C1CCCCC1` (some centres undefined), for which the AC50 result was “inactive”.

Take `CO[C@]1(NC(=O)[C@H](C(=O)O)c2ccc(O)cc2)C(=O)N2C(C(=O)O)=C(CSc3nnnn3C)CO[C@H]21`: the AC50 entry is “inactive”.

In the case of `CC(=O)O[C@@H](C)C[N+](C)(C)C`, the AC50 result is “inactive”.

Consider `Cc1cccc(NC(=O)c2ccc([N+](=O)[O-])o2)n1`, for which the AC50 result was “inactive”.

Regarding `COc1ccc(CNc2ncncc2-c2ccccc2CN(C)C)c(OC)c1`, the AC50 was 2.51 µM (active).

In the case of `COc1cc2nc(N(C)CCCNC(=O)[C@@H]3CCCO3)nc(N)c2cc1OC`, the AC50 entry was “inactive”.

For `NC(=O)C1CCN(C(=O)CN2C(=O)c3ccccc3S2(=O)=O)CC1`, the AC50 result was “inactive”.

As to `Cc1ccc(S(=O)(=O)N[C@H](C(=O)N2CCC(C(=O)NCC(=O)O)CC2)C(C)C)cc1`, the AC50 result was “inactive”.

Consider `CC(C)COP(=O)(OCC(C)C)C(O)c1ccccc1F` (centres undefined), for which the AC50 entry is “inactive”.

On to `CCCCC(=O)Nc1ccc(C(=O)NNC(=O)CCc2ccccc2)cc1`, for which the AC50 entry was “inactive”.

`CCCCc1cc2ccccc2c(OCCN(C)C)n1`: the AC50 is 2 µM (active).

For the compound `COc1ccc(-c2coc3cc(OC)cc(O)c3c2=O)cc1`, the AC50 is 0.0355 µM (active).

With `Cc1ccc(OCC(=O)NC2=NCCS2)cc1`, the AC50 result was “inactive”.

On to `O=C(CNc1cccc(Cl)c1)c1ccc(Cl)cc1`, for which the AC50 was 0.447 µM (active).

Take `CN1CCCN([C@@H](c2ccccc2)c2ccc(Cl)cc2)CC1`: the AC50 was 0.251 µM (active).

Turning to `O=C(NC(=S)Nc1nc(-c2ccc(Br)cc2)cs1)c1cccnc1`, the AC50 result was “inactive”.

For the compound `Cc1ccc(CNC(=O)C2CCCN2C(=O)NCc2ccccc2)cc1` (centres undefined), the AC50 result was “inactive”.

With `CC(C)[C@@H](OCc1ccccc1)[C@H](C)/C=N\O[C@@H](C)c1cn([C@H](CO)Cc2ccccc2)nn1`, the activity, negative = inhibition was -24.2% [at 11.4 µM] and -19.2% [at 11.4 µM].

As for `Cc1cc(=O)[nH]c(-n2[nH]c3c(c2=O)CCCC3)n1`, the AC50 result was “inactive”.

In the case of `CC(=O)Nc1ccc(S(=O)(=O)N=S(C)C)cc1`, the AC50 entry was “inactive”.

For the compound `N#C/C(=C\NC(=S)c1ccncc1)c1nc2ccccc2s1`, the activity, negative = inhibition was -9.99% [at 11.4 µM].

As to `COc1ccc(CNc2nc(-c3c(C)noc3C)nc3ccccc23)c(OC)c1`, the AC50 entry is “inactive”.

For the compound `CCOC(=O)c1nnn(-c2nonc2N)c1-c1ccccc1`, the AC50 entry was “inactive”.

As to `CCc1cc2c(=O)[nH]cnc2s1`, the AC50 result is “inactive”.

Take `CCOC(=O)CCc1c(C)nc2ncnn2c1C`: the AC50 entry is “inactive”.

As to `O=c1[nH]c(=S)[nH]c(-c2ccccc2)c1Cc1c(O)ccc2ccccc12`, the activity, negative = inhibition was -6.41% [at 11.4 µM].

Consider `COc1ccccc1CCn1c(=O)c(-c2ccc(Cl)cc2)nc2cncnc21`, for which the AC50 entry is “inactive”.

In the case of `COc1ccc(NC(=O)c2ccc(COc3ccccc3)o2)cc1`, the AC50 result is “inactive”.

Consider `CCOC(=O)c1sc(NS(=O)(=O)c2ccccc2)nc1C`, for which the AC50 result was “inactive”.

Regarding `COc1cccc(-c2nnc3sc(-c4ccc(C)cc4)nn23)c1`, the AC50 result is “inactive”.

`NC(N)=Nc1nc2ccc([N+](=O)[O-])cc2[nH]1`: the activity, negative = inhibition was 2.98% [at 11.4 µM].

On to `O=C(Cc1ccccc1)NCCSCc1ccc(Cl)cc1`, for which the AC50 is 3.16 µM (active).

For the compound `COc1cccc(-c2cc(NCc3ccccc3OC)ncn2)c1`, the AC50 is 15.8 µM (active).

In the case of `CCCC(=O)n1nc(-c2cccnc2)nc1N`, the AC50 result was “inactive”.

With `Cc1ccc2nc(-c3ccc(NC(=O)Cc4cccs4)cc3)[nH]c2c1`, the AC50 entry is “inactive”.

Regarding `Cc1ccc2c(c1)N(CCC(=O)NCC1CCCO1)C(=O)CO2` (centres undefined), the AC50 result was “inactive”.

Consider `COc1cccc(NC(=O)CSc2nnc(CN3CCOCC3)n2C)c1`, for which the AC50 result is “inactive”.

As to `O=C(c1cc(C(F)(F)F)cc(C(F)(F)F)c1)N1CCC2(CC1)CCN(c1ncccn1)CC2`, the AC50 entry was “inactive”.

On to `C[C@@]12C(=O)OC(=O)[C@]1(C)[C@H]1CC[C@@H]2O1`, for which the AC50 result was “inactive”.

With `CCOC(=O)C(CC)(CC)C(=O)/C=C/c1ccc(Br)cc1`, the AC50 entry is “inactive”.

As for `CC(=O)Nc1ccc(NC(=O)CC2Nc3cccc4cccc(c34)NC2=O)cc1` (centres undefined), the AC50 result is “inactive”.

Take `Cc1ccc(NC(=O)CCc2c(C)nc3ncnn3c2C)nc1`: the AC50 result was “inactive”.

On to `CN1CCN(c2ncc3nc(-c4ccccc4)c(=O)n(Cc4cccs4)c3n2)CC1`, for which the AC50 result was “inactive”.

For `O=S(=O)(NCc1cc(-c2ccc(Cl)cc2)no1)c1ccc(Cl)cc1`, the AC50 was 0.631 µM (active).

As for `O=[N+]([O-])c1cccc(-c2nc(-c3ccncc3)no2)c1`, the AC50 result is “inactive”.

Consider `CCC/C=C(\CCC)C(NC(=O)Oc1ccc(F)cc1)c1ccc(C(=O)OC)cc1` (centres undefined), for which the AC50 entry is “inactive”.

Turning to `COc1ccc([C@@H]2CNC(=O)C2)cc1OC1CCCC1`, the AC50 result is “inactive”.

`O=C(NC1CCCC1)C1CC(c2ccc(F)cc2)=NO1` (centres undefined): the AC50 entry is “inactive”.

On to `COc1ccccc1CNc1ncnc2ccc(-c3cccnc3)cc12`, for which the AC50 is 5.01 µM (active).

As for `COc1ccc(CCn2c(C)cc(C(=O)CSc3nc(N)cc(=O)[nH]3)c2C)cc1`, the AC50 entry was “inactive”.

Regarding `CSc1ccc(CNc2ccccc2)cc1`, the AC50 entry was “inactive”.

Turning to `COCC(=O)Nc1ccc(-c2cn3cccnc3n2)cc1`, the AC50 result is “inactive”.

Regarding `CCCN1CCC(=NNC(=O)c2ccc(Br)o2)CC1`, the AC50 is 7.08 µM (active).

For `CCNCCCNCCCNCCCNCC`, the AC50 entry was “inactive”.

Turning to `CC(Sc1ccc2c(c1)OCCO2)C(=O)Nc1ncc(Cl)cc1Cl` (centres undefined), the AC50 was 12.6 µM (active).

For the compound `COc1cccc(NC(=O)CSc2nc3ccccc3cc2Cc2ccccc2)c1`, the AC50 result was “inactive”.

Regarding `CN(Cc1cc(Cl)cc(Cl)c1O)Cc1c(O)ccc2ccccc12`, the AC50 was 1.26 µM (active).

Regarding `CCCCCCC/C=C\CCCCCCCCC(=O)O`, the AC50 result is “inactive”.

For the compound `NC[C@@H]1O[C@H](C23CC4CC(CC(C4)C2)C3)Cc2c1ccc(O)c2O`, the AC50 result is “inactive”.

Take `Cc1cc(NC(=S)NC(=O)CC(C)C)ccc1Br`: the AC50 entry is “inactive”.

With `CCCCc1c2ccccc2nc2[nH]c3ccccc3c12`, the AC50 result was “inactive”.

For `N[C@H](C(=O)O)c1cccc(O)c1`, the AC50 result is “inactive”.
